# Screens deposited in PubChem by National Center for Advancing Translational Sciences (NCATS).
# This is a sample that favours compounds with a hit; in the whole collection about 8.5% have one here.
# NPSR antagonist – antagonists of human neuropeptide S receptor cAMP signaling. CHO-NPSR cells, cAMP TR-FRET, antagonist mode. Potency, µM (doses to about 38.3 µM), for the others: at the top dose activity change, negative = inhibition, actives largely listed as inhibitors. actives 1% (n = 220,000); active = well fitted curve in the direction sought with a large enough effect; inconclusive = small, poorly fitted or top-dose-only effect, or another doubt; inactive = no such curve, though single readings can be large; an effect the other way counts as inactive or inconclusive; also: potency is read from the fitted curve at half-maximal effect; nearly all actives have a fitted effect of over 50% in size
# Target sequence (Q6W5P4 whole entry, looked up): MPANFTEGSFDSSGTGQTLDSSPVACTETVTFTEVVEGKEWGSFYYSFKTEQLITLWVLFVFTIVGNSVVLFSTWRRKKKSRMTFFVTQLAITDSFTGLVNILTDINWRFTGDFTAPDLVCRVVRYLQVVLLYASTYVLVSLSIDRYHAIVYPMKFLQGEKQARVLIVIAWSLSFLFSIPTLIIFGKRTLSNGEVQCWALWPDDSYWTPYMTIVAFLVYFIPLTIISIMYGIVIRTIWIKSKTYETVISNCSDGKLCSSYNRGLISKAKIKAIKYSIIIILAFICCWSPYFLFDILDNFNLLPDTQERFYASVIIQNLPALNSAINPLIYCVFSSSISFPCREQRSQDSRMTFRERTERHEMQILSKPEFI
# ALDH1A1 inh – blocks purified human ALDH1A1 activity | P00352 | Purified ALDH1A1, NADH fluorescence, propionaldehyde substrate | Potency, µM (top dose mostly 75.3 µM), for inactives: at the highest dose activity, negative = inhibition, hits mostly inhibitors | actives 7.3% (n = 220,000) | AID 1030;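 also: potency is read from the fitted curve at half-maximal effect; plate controls were no enzyme wells and a reference inhibitor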
# JMJD2E inh – blocks human JMJD2E demethylase activity. B2RXH2. JMJD2E catalytic domain, FDH-coupled NADH fluorescence (FDH is formaldehyde dehydrogenase). Potency, µM (highest dose often 57.1 µM), inactives show top-dose activity change, negative = inhibition, actives largely listed as inhibitors. actives 1.6% (n = 230,000);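 also: potency is read from the fitted curve at half-maximal effect; 0% = wells with enzyme and -100% = buffer wells without enzyme; nearly all actives have a fitted effect of over 50% in size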
# Coupling enz – counter-screen for Giardia aldolase inhibitors: coupling enzyme system; activity change, negative = inhibition, % at 58.2 µM, hits read low; actives 0.67% (n = 290,000); coupling enzyme system counterscreen, AmpLite Red fluorescence; in the data active = activity change below about -30%
#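 Final compound at 57.5 uM, incubated 10 min at RT with coupling enzyme reagent (glyceraldehyde-3-phosphate), then 20 min with substrate and AmpLite Red detection. Fluorescence read at 525/598 nm; tests interference with the coupling assay, not aldolase inhibition.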
# Sfp inh – blocks B. subtilis Sfp PPTase activity; Biochemical Sfp PPTase activity, qHTS; Potency, µM, without a hit: largest response in the series, negative = inhibition, most hits filed as inhibitors; actives 3.5% (n = 310,000); active = well fitted curve in the direction sought with a large enough effect; inconclusive = small, poorly fitted or top-dose-only effect, or another doubt; inactive = no such curve, though single readings can be large; an effect the other way counts as inactive or inconclusive;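 also: the enzyme is Sfp with the accession as filed and its product quenches rhodamine fluorescence; potency is read from the fitted curve at half-maximal effect; 0% = enzyme reaction without inhibitor and -100% = no enzyme wells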
#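 Step 1, compound plus 15 nM Sfp-PPTase, 15 min, room temperature. Step 2, add rhodamine-CoA (5 uM) and BHQ-2-YbbR (12.5 uM). Step 3, read 525/598 nm fluorescence at 0 and 30 min.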
# GoLoco inh red – inhibitors of human Gai1-RGS12 GoLoco interaction (red fluorophore). P63096. Potency, µM (highest dose often 61.6 µM), for inactives: at the highest dose activity, negative = inhibition, most hits filed as inhibitors. actives 0.44% (n = 230,000). Gai1:RGS12 GoLoco peptide FP, rhodamine, 10 min; active = well fitted inhibition curve with a large enough effect, not every such curve was filed as active; inactive = no such curve, though single readings can be large or run the other way; also: potency is read from the fitted curve at half-maximal effect; nearly all actives have a fitted effect of over 30% in size
# Starred values were filed as active, the others as inactive; ? = inconclusive; · = no result given; [ ] = dose if it differs, or a comment. Unless noted, calls follow the shape of the dose curve; as a rule, active = well fitted inhibition curve with a large enough effect (not every such curve was filed as active); inconclusive = small, poorly fitted or top-dose-only effect, or another doubt; inactive = no such curve, though single readings can be large or run the other way. Unless noted, % is scaled to controls: 0 for no effect and ±100 for the full control effect.
SMILES,NPSR antagonist,ALDH1A1 inh,JMJD2E inh,Coupling enz,Sfp inh,GoLoco inh red
O=C(O)/C=C/C(=O)Nc1ccc(Oc2ncnc3cc(Cl)ccc23)nc1,7.3%,·,-20.6%,8.6,79.4µM*,-18.1%
Cc1ccc(C)c(N2CCN(C(=O)c3ccc4nc(N5CCOCC5)sc4c3)CC2)c1,·,·,·,·,-12.5%,·
O=C1c2oc3ccccc3c(=O)c2C(c2cccc(F)c2)N1CCCO (stereo not given),-42.7%[7.67 µM],14.1µM*,-8.5%,6.7,7.5%,1.7%
COc1ccc(C2CC(c3ccccc3)Oc3cc(OC)c(OC)c(OC)c32)cc1 (stereo not given),·,·,·,-7.3,-2.8%,·
Nc1c(-c2ccccc2)sc2ccc3ccccc3[n+]12,·,·,·,·,35.5µM*,·
C=CCN=c1scc(-c2ccc3c(c2)NC(=O)CO3)n1/N=C(\C)c1ccccn1,-32.9%,2.82µM*,-10.9%,-1.5,4.1%,-3.3%
c1ccc(CN2CCC3(CC2)Nc2ccccc2S3)cc1,12.1%,·,-10.0%,-1.7,79.4µM*,10.3%
Cc1ccc(NC(=O)c2cc(N3C(=O)CCC3=O)ccc2N2CCOCC2)cc1,7.3%,-0.9%,-14.4%,1.3,10.1%,1.7%
COc1ccc(Nc2nnc(SCc3cc([N+](=O)[O-])cc4c3OCOC4)s2)cc1,-29.6%[46.1 µM],?,-6.5%,10.0,-7.1%,4.4%
COc1ccc(C2C(C(C)=O)=C(O)C(=O)N2CCN(C)C)cc1OC (stereo not given),5.7%[46.1 µM],-0.6%,-0.5%,-0.1,13.5%,8.9%
Nc1ccc(CCn2ccnc2)cc1,·,·,·,0.6,24.2%,·
COc1ccc(C(=O)N2CCc3ccccc32)cc1,-11.2%[46.1 µM],4.2%,11.2%,0.0,6.9%,0.2%
CN(C)c1ccc(C(=S)N2CCN(c3ccccc3)CC2)cc1,-12.1%[46.1 µM],12.6µM*,4.0%,-0.7,11.0%,4.0%
CC(=O)NCCc1nc2cc(NS(=O)(=O)c3ccccc3)ccc2n1C,·,·,·,0.4,14.0%,·
O=C1c2cccnc2C(O)N1Cc1ccco1 (stereo not given),-2.1%[46.1 µM],20µM*,-5.5%,-0.2,4.5%,-8.0%
Cc1ccc(C(=O)OCC(=O)c2c[nH]c3ccccc23)cc1,7.6%,8.6%,14.8%,1.2,12.9%,10.5%
COc1ccc(C(=O)CCC(=O)NC2=NCCS2)cc1,·,·,·,·,-11.5%,·
O=C(NCC1CCCC(CNC(=O)Nc2ccc(Cl)cn2)C1)Nc1ccc(Cl)cn1 (stereo not given),·,·,·,0.1,9.8%,·
S=C(NC1CCCC1)N1CCOCC1,8.6%,5.3%,-2.0%,-0.9,6.7%,3.1%
O=C1CCN(c2ccc([N+](=O)[O-])cc2F)CC1,6.6%,8.91µM*,-26.0%,0.2,9.9%,-6.1%
O=c1c(-c2ccco2)[n+]([O-])c2ccccc2n1OCc1ccccc1[N+](=O)[O-],-35.6%,14.1µM*,?,-5.4,50.1µM*,-3.8%
CSc1nnc2c3ccccc3n(Cc3ccccc3)c2n1,?,-4.7%,2.1%,0.1,0.8%,-6.2%
CCn1c(SCC(=O)N/N=C/C=C/c2ccco2)nnc1-c1ccccc1,-0.8%,17.8µM*,?,1.4,-29.1%,8.3%
CC1(C)Cc2nc3nc(SCC(=O)NCc4ccccc4)n(-c4ccccc4)c(=O)c3cc2CO1,4.1%[46.1 µM],3.55µM*,-3.2%,0.5,25.6%,9.1%
CC(=O)c1ccc(N2CCc3ccccc3C2)c([N+](=O)[O-])c1,5.8%,·,-1.3%,4.7,28.2µM*,4.2%
CCN(C(=O)CSc1nc(N)cc(N)n1)C1CCS(=O)(=O)C1 (stereo not given),·,·,·,·,15.8%,·
Cc1ncc(CO)c(/C=N/NC(=O)c2cc(O)c(O)c(O)c2)c1O,-26.2%,?,12.6µM*,-14.1,20µM*,11.2%
